From PubChem
PAX8 inh HTS: lowers PAX8-driven luciferase in RMG-I cells | RMG-I TPO-luciferase reporter, SteadyGlo, 24 h | hit rate 1.2% among 360,000 | inhibition, % at 12.6 µM;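 active = mean replicate inhibition at least 60% with every replicate also reaching 60%; inconclusive = only one of the two criteria is met; inactive = mean below 60% and not all replicates reaching 60%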;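 also: luciferase light reporting Pax8 driven TPO promoter activity; plate controls were median of neutral control wells for no effect and mitoxantrone controls for full effect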
LGR2 antag: blocks bursicon-induced cAMP signaling via Drosophila LGR2 | AID 720647 | inhibition, % at 9.99 µM | hit rate 0.35% among 380,000 | HEK293 LGR2, CRE-luciferase, bursicon-stimulated, 4 h;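 active = drop in luminescence signal, shown as inhibition above about 50% in the replicate tests, limit read from the data, passing the limit was not always enough; inconclusive = probably only some replicates passing the limit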;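 also: agonist challenge used bursicon conditioned medium at about half maximal strength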
EWS-Fli inh: blocks EWS/Fli oncoprotein-driven transcription; inhibition, % at 12.6 µM; hit rate 0.67% among 350,000; A673 NR0B1-luciferase reporter, viability-normalised; AID 651661;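 active = mean inhibition of at least 50% after viability correction, with every replicate also passing that limit; inconclusive = mean reaches 50% but only one of two replicates passes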;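 also: firefly luciferase signal divided by Alamar Blue viability fluorescence both relative to DMSO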
Shn3 3UTR inh: reduces Shn3 3'UTR luciferase signal in osteoblasts; AID 588674; inhibition, % at 12.5 µM; Clone20 osteoblast Shn3 3'UTR firefly luciferase, 24 h; hit rate 0.52% among 360,000;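 active = mean inhibition of at least 75% with every replicate also reaching 75%; inconclusive = mean inhibition at least 75% but some replicate below; inactive = mean inhibition below 75%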;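 also: 0% = median of neutral control wells and 100% = pilot-screen positive control compound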
KKLEB cytotox: CF airway cell cytotoxicity counter-screen. KKLEB CF airway cells viability, ATPlite luminescence, overnight; hits give low values; cells stimulated with P. aeruginosa culture filtrate. activity change (cytotoxicity), % at 5 µM. hit rate 0.36% among 360,000. AID 602141;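 active = corrected activity change at or below -50% at 5 µM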
CF NFkB block: inhibitors of cystic fibrosis induced NF-kB; KKLEB NF-kB-GFP reporter, PAF-induced, GFP fluorescence overnight; inhibition, % at 5 µM; AID 588850; hit rate 0.86% among 360,000;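 active = at least 50% inhibition at 5 µM, scaled per plate between neutral and stimulator controls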;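 also: PAF is a Pseudomonas aeruginosa culture filtrate used as stimulus; plate controls were PAF-stimulated DMSO wells for no effect and unstimulated DMSO wells for full effect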
CF NFkB conf: CF NF-kB inhibition confirmation, single concentration; AID 602472; inhibition, % at 5 µM; KKLEB CF airway cells, PAF-induced NF-kB-GFP fluorescence, overnight; hit rate 64% among 1,300; shares compounds with CF NFkB block; in the data active = inhibition above about 40%;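 also: stimulus PAF is a Pseudomonas aeruginosa filtrate and not platelet activating factor; plate controls were DMSO wells with stimulus for no effect and unstimulated DMSO wells for full effect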
Active calls of the source: *; ? = inconclusive; . = no result given. Rows were chosen to be rich in hits. Some 2% of all compounds tested hit in one or more screens of this group.

SMILES | PAX8 inh HTS | LGR2 antag | EWS-Fli inh | Shn3 3UTR inh | KKLEB cytotox | CF NFkB block | CF NFkB conf
COc1ccc(-c2ncncc2-c2csc(C)n2)c(O)c1OC | . | . | . | -22.1 | -10.0 | 3.4 | .
CC1(C)O[C@@H]2C[C@H]3[C@@H]4C[C@H](F)C5=CC(=O)C=C[C@]5(C)[C@H]4[C@@H](O)C[C@]3(C)[C@]2(C(=O)CO)O1 | -12.2 | 1.6 | 0.1 | 20.2 | 16.6 | 67.9* | 19.4
Cc1cc(C(=O)Nc2cccc3c2O[C@@H](CN(C)S(=O)(=O)c2cn(C)cn2)[C@H](C)CN([C@H](C)CO)C3=O)n(C)n1 | . | -14.9 | -10.4 | . | . | . | .
CC(=O)C(=Cc1ccc(Cl)cc1)C(=O)c1ccccc1 | 11.3 | 16.0 | 10.6 | 71.7 | -23.3 | 47.8 | .
O=C(Nc1nc(-c2ccccc2)cs1)C1COc2ccccc2O1 (centres undefined) | . | . | . | -11.0 | 8.4 | -9.9 | .
C[C@@H]1CN([C@H](C)CO)C(=O)c2cc(NC(=O)NC3CCCCC3)ccc2O[C@@H]1CN(C)Cc1ccc(Cl)c(Cl)c1 | . | -16.9 | -2.6 | . | . | . | .
C[C@@H]1CN([C@@H](C)CO)C(=O)c2cccc(NC(=O)Nc3ccc(C(F)(F)F)cc3)c2O[C@@H]1CN(C)CC1CC1 | 45.7 | 16.4 | 0.3 | . | . | . | .
CC(=O)N(CC(C)C(=O)O)c1c(I)cc(I)c(N)c1I (centres undefined) | 2.2 | 0.7 | -3.0 | 2.2 | 32.6 | 64.5* | 20.7
Brc1ccc2ncnc(NCc3ccco3)c2c1 | -51.3 | . | . | 40.7 | -8.4 | 54.3* | 57.9*
CC1(C)OC2CC3C4CCC5=CC(=O)C=CC5(C)C4(F)C(O)CC3(C)C2(C(=O)CO)O1 (centres undefined) | 2.2 | -13.8 | -1.7 | 9.3 | 13.1 | 66.6* | 9.2
CC1=C(C(=O)OCc2ccc3c(c2)OCO3)C(c2ccc(O)c([N+](=O)[O-])c2)NC(=O)N1 (centres undefined) | -14.8 | -2.1 | 0.9 | 16.1 | -7.8 | 69.4* | 75.7*
COc1ccc(NC(=O)Nc2cccc3c2O[C@H](CN(C)Cc2ccc(-c4ccccc4)cc2)[C@@H](C)CN([C@H](C)CO)C3=O)cc1 | 15.3 | -7.2 | -0.8 | 16.8 | -32.5 | 58.8* | -9.4
CS(=O)(=O)c1ccc2nc(NC(=O)Nc3cccc(Cl)c3)sc2c1 | . | -15.7 | -19.9 | -2.8 | -32.4 | 63.5* | 66.0*
S=c1sc2c(Cl)ncnc2n1-c1ccccc1 | 93.3* | 104.0* | 74.2* | -7.5 | -28.5 | 78.0* | 24.9
C[C@]12C=CC(=O)C=C1CC[C@@H]1[C@@H]2C(=O)C[C@@]2(C)[C@H]1CC[C@]2(O)C(=O)COC(=O)CCC(=O)O | 3.9 | -2.4 | 6.8 | 0.0 | 2.2 | -0.3 | .
C=CCn1c(Oc2ccccc2F)nc2c1c(=O)n(C)c(=O)n2C | -29.1 | -5.0 | 2.6 | 8.0 | -15.7 | 57.2* | 63.7*
COc1ccc(-c2cc(C(F)(F)F)nc(S(C)(=O)=O)n2)cc1 | . | . | . | 94.7* | -37.3 | 73.6* | 57.7*
COC(CNC(=O)C1CCCN1C(=O)OCc1ccccc1)OC (centres undefined) | -7.0 | 10.6 | 7.7 | 10.8 | -8.0 | 3.0 | .
CCC/C=C/c1ccc(CN2C(C)C(=O)N(Cc3cn(Cc4ccco4)nn3)CCS2(=O)=O)cc1 (centres undefined) | 27.9 | 17.3 | -10.5 | 18.3 | -10.3 | 20.1 | .
COc1ccc(N/N=C(\C#N)C(N)=O)cc1 | -7.8 | 5.8 | -4.3 | -16.0 | -6.3 | -0.3 | .
COc1cccc(-n2nc(C#N)c(Cl)cc2=O)c1 | 98.2* | 102.8* | 58.2* | 96.4* | -33.9 | 105.9* | 15.4
O=C(Cn1cc(/C=C\[N+](=O)[O-])c2ccccc21)Nc1ccccc1 | 17.6 | 67.1* | 43.2 | 94.5* | -6.6 | 53.5* | -49.2
COc1ccc(CN(C)C[C@@H]2OCCCC[C@H](C)Oc3ccc(NC(=O)CCC(F)(F)F)cc3C(=O)N([C@H](C)CO)C[C@@H]2C)cc1 | -10.2 | -9.3 | 1.6 | . | . | . | .
Cc1cccc(C)c1NC(=O)Nc1nc(C(N)c2ccccc2Cl)cs1 (centres undefined) | -8.6 | 6.5 | 13.5 | -15.7 | -3.0 | 2.5 | .
C=C1C(=O)O[C@@H]2[C@H]1CC[C@H](C)[C@]1(O)CCC(=O)[C@@]21C | 89.5* | 7.6 | -9.5 | -15.1 | -19.4 | 54.0* | 78.1*
SMILES | PAX8 inh HTS | LGR2 antag | EWS-Fli inh | Shn3 3UTR inh | KKLEB cytotox | CF NFkB block | CF NFkB conf
CCOC(=O)c1cn2nc(Oc3ccccc3)ccc2n1 | -6.1 | -21.4 | -11.6 | -23.0 | 2.6 | 3.5 | .
C[C@@H]1CN([C@@H](C)CO)S(=O)(=O)c2ccc(/C=C/c3ccccc3)cc2O[C@H]1CN(C)C(=O)NC1CCCCC1 | -4.0 | 16.4 | 6.6 | . | . | . | .
Cc1ccc(S(=O)(=O)n2cc(-c3ccccc3)c3ccccc32)cc1 | 51.7 | -21.9 | 59.6* | 19.4 | -11.7 | 52.8* | 78.2*
CCCCCCc1cc2cc(C(=O)NC)c(=N)oc2cc1O | . | . | . | 3.9 | 4.3 | 17.4 | .
CN(C)C(=O)c1ccc(-c2ccc([C@H]3[C@@H](CO)N4C(=O)CN(C(=O)C5CCC5)C[C@@H]34)cc2)cc1 | -12.5 | 0.9 | 1.3 | . | . | . | .
O=C(Nc1ccc(O)cc1)c1cc2ccccc2c(=O)s1 | -202.0 | -65.3 | -44.9 | -44.8 | 9.4 | 40.7 | .
CC(NC(=O)OCc1ccccc1)C(=O)Oc1cc2oc(=O)cc(-c3ccccc3)c2cc1Cl (centres undefined) | -13.5 | 12.2 | -7.7 | -0.3 | -8.1 | 62.6* | 92.8*
CC(C)OC(=O)c1cccc(C(=O)Nc2cccc(NC(=O)c3cccc(C(=O)OC(C)C)n3)n2)n1 | -0.6 | 3.9 | -12.4 | 28.1 | -4.0 | 56.6* | 62.2*
O=c1c(-c2c(O)cc(O)c3c2O[C@H](c2ccc(O)cc2)CC3)c(-c2ccc(O)cc2)oc2cc(O)cc(O)c12 | . | . | . | -30.3 | -0.1 | 75.4* | 101.4*
Cc1cc(C)cc(OCC(=O)OC/C(O)=C(\C#N)c2nc3ccccc3[nH]2)c1 | -2.0 | -8.9 | . | -2.0 | 0.3 | -18.8 | .
CO[C@@H]1CN(C)C(=O)c2ccc(NS(C)(=O)=O)cc2OC[C@@H](C)N(C(=O)c2ccc3c(c2)OCO3)C[C@H]1C | -7.3 | -8.9 | 3.2 | . | . | . | .
C[C@@H]1CCCCO[C@@H](CN(C)C(=O)c2ccccc2)[C@H](C)CN([C@@H](C)CO)C(=O)c2cc(NC(=O)Nc3cccc4ccccc34)ccc2O1 | . | -0.5 | 9.1 | . | . | . | .
CNc1nc(Cl)nc2c1ncn2-c1ccccc1 | -16.8 | -50.6 | -7.7 | -27.4 | -15.8 | 21.6 | .
COc1ccc(C#Cc2ccc3c(c2)O[C@@H](CN(C)C(C)=O)[C@@H](C)CN([C@@H](C)CO)S3(=O)=O)cc1 | . | 0.6 | 13.0 | . | . | . | .
